Compound activity (PubChem BioAssay)
Most compounds without a hit are left out; they make up all but 2.5% or so of the library.
aDG glyco act – activators of alpha-DG glycosylation, primary screen, uHTS, Pro5-aDG cells, AlphaScreen | AID 624168, 2012 | alpha-DG glycosylation AlphaScreen (IIH6); 0% Pro5, 100% B10-LARGE cell signal | activation, % at 10 µM | 360,000 compounds, 0.22% hits;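 active = activation of at least 8% versus controls, or a plate z-score of at least 8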;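 also: Pro5 are CHO cells carrying HIG-tagged alpha-DG that lacks glycosylation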
GC-A act – GC-A stimulated cGMP production enhancers – HEK293 GC-A cells, cGMP TR-FRET, EC30 ANP, primary screen; activation, % at 10 µM; 370,000 compounds, 0.14% hits; 0% at EC30 ANP, 100% saturating ANP; Atrial natriuretic peptide receptor 1 (Homo sapiens), P16066; AID 1671463, 2021; in the data active = activation above about 40%
Target sequence (P16066 whole entry, looked up): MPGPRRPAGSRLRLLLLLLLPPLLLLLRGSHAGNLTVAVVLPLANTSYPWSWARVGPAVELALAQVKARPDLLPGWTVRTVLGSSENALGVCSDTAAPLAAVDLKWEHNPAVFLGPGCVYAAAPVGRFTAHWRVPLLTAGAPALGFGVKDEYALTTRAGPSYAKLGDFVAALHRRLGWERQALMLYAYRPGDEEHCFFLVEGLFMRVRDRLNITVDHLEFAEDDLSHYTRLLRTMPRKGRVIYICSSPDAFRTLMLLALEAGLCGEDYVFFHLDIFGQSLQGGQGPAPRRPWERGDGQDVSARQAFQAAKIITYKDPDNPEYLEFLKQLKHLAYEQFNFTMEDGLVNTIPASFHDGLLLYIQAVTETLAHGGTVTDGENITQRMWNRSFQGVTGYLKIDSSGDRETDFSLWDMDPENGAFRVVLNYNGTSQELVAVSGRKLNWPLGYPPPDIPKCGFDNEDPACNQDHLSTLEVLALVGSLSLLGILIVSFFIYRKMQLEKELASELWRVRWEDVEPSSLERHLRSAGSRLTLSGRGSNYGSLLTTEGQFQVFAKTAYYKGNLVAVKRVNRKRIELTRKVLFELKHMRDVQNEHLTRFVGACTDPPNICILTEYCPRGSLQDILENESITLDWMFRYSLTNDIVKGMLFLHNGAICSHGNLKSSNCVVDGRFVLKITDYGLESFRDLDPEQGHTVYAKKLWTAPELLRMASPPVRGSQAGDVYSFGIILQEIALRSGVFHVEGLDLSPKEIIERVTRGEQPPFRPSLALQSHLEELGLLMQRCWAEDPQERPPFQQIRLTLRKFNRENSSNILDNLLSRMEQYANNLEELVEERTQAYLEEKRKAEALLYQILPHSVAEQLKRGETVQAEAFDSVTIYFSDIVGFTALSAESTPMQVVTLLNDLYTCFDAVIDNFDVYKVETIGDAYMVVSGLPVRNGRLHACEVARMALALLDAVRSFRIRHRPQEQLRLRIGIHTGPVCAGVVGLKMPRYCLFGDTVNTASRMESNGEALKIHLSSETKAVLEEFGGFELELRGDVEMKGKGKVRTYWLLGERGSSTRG
NPR2 activator – human GC-B receptor activators, primary screen, HEK293 GC-B cells, cGMP TR-FRET, EC30 CNP; 0% at EC30 CNP, 100% saturating CNP; 370,000 compounds, 0.11% hits; activation, % at 10 µM; Atrial natriuretic peptide receptor 2 (Homo sapiens), P20594;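 active = activation at 10 µM reaching about 35% in either raw or pattern-adjusted values, limit read from the data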
DYRK1A inh – rat Dyrk1A kinase inhibitors, primary screen, biochemical, single point, plate reader; ADP-Glo luminescence, NFATc1 peptide; 310,000 compounds, 0.43% hits; Dual specificity tyrosine-phosphorylation-regulated kinase 1A (Rattus norvegicus), Q63470; AID 504441, 2011; inhibition, % at 12.5 µM; in the data active = inhibition above about 50%
HSF-1 act – HSF-1 activators, primary screen, NIH3T3-HGL cells, MG132 stress, luminescence, single point; NIH3T3-HGL HSF-1 luciferase reporter, 8 h; 100% = twice DMSO control signal; activation, % at 9 µM; 300,000 compounds, 1.7% hits; AID 504408, 2011;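 active = mean replicate activation of at least 50% with a set share of replicates each reaching 50%; inconclusive = only one of those two conditions met; inactive = mean below 50% and too few replicates reaching it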
HSF1 inh – HSF1 inhibitors in luciferase reporter cells, primary screen, cell-based, NIH3T3, luminescence. NIH3T3-HGL HSE-luciferase, MG132-induced, luminescence 8 h; active compounds read low. activity change, negative = inhibition, % at 7.5 µM (by protocol). 300,000 compounds, 0.77% hits;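 active = more than half of replicate wells show activity change below -50%, luminescence cut by over half; inconclusive = some wells, but at most half, below -50%; inactive = no replicate well below -50%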;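 also: luciferase reports HSF-1 transcriptional activity via heat shock element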
Of the large screens only hits and unclear results are named; the others gave an inactive call.

O=C(NCC1CCCCC1)c1[nH]c(C(F)(F)F)nc1-c1ccccc1	none (no result: DYRK1A inh, HSF-1 act, HSF1 inh)
CCc1ccc(C(=O)/C=C/c2ccc([N+](=O)[O-])o2)cc1	HSF-1 act 155
CC(C(=O)Nc1ccccc1Br)N1c2cccc3cccc(c23)S1(=O)=O (stereo unspecified)	HSF-1 act 67
CCCCC(=O)Nc1ccc(C(=O)NNC(=O)c2ccc(C)c(Br)c2)cc1	none
CCN(CC)CCN1C(=O)/C(=C\c2ccc(Cl)c([N+](=O)[O-])c2)SC1=Nc1ccc(OC)cc1	none
COC(=O)c1ccc(N=c2sc(C(=O)OC)cc(=O)n2C)cc1	none (no result: HSF-1 act, HSF1 inh)
CCc1nc(SCCO)c2oc3ccccc3c2n1	none
Cc1oc(-c2cccc(Cl)c2)nc1CN1CCCC(C(=O)NC(C)c2ccc3c(c2)OCCO3)C1 (stereo unspecified)	HSF-1 act 54
C=CCNC(=O)C1CC(=O)N(c2ccc(OCC(=O)Nc3ccccc3)cc2)C1 (stereo unspecified)	HSF-1 act 53
Cc1cccc(Nc2nc(-c3ccncc3)cs2)c1	none
COc1ccc(Cn2c(O)c(C=Nc3ccc(O)cc3)c3ccccc3c2=O)cc1	none
O=C(Nc1nc(-c2ccccn2)cs1)C1COc2ccccc2O1 (stereo unspecified)	none (no result: HSF-1 act, HSF1 inh)
OC[C@@H]1CN(Cc2ccccc2)C[C@H](n2cnc3c(N4CCOCC4)ncnc32)O1	none (no result: DYRK1A inh, HSF-1 act, HSF1 inh)
NCCCCCc1nnc(SC/C=C/c2ccccc2)o1	HSF-1 act 97
CC(=O)c1ccc(/C=C/c2nc3ccccc3n2C)o1	HSF-1 act 66 (no result: DYRK1A inh)
Cc1cc(C(=O)COC(=O)c2ccco2)c(C)n1Cc1ccco1	HSF1 inh -75.4
N=c1c(S(=O)(=O)c2ccc(Br)cc2)cc2c(=O)n3ccccc3nc2n1C1CCCC1	HSF-1 act 55
COc1ccc(C2CC(c3ccc4ccccc4c3)=NN2C(=O)CNC2CCCCC2)cc1 (stereo unspecified)	none
COc1ccc(-c2nn(-c3ccccc3)cc2/C=N/NC(=S)NC(C)C)cc1OC	NPR2 activator 41.9
COc1ccccc1-c1cc(C(=O)NC(C)c2ccccc2)no1 (stereo unspecified)	none
Nc1ncc(-c2ccccc2)c(-c2ccc(O)cc2O)n1	GC-A act 46
CCCCCCC(c1c(C)n(C)n(-c2ccccc2)c1=O)c1c(C)n(C)n(-c2ccccc2)c1=O	none
Nc1c(-c2ccsc2)cnc2ncnn12	HSF-1 act 64
Cc1cccc(OCCCC(=O)Nc2nccs2)c1	HSF-1 act 67
CCCOc1ccccc1N/C(=N\S(=O)(=O)c1ccc(C)cc1)Nc1nc(C)cc(C)n1	GC-A act 45, NPR2 activator 54
O=C(N/N=C/C(Br)=C/c1ccccc1)c1ccc([N+](=O)[O-])cc1	HSF-1 act 59
Cc1ccc(C)c(Cn2c(=O)n(-c3ccc(CC(=O)NCc4ccco4)cc3)c(=O)c3sccc32)c1	none
COc1ccccc1C(=O)COC(=O)c1ccc(-n2cnnn2)cc1	none
Cc1csc(NC(=O)c2cc3c(s2)CCC3)n1	HSF-1 act 54
Cc1ccc(C(=O)NNC(=O)CSc2nnc(-c3ccncc3)n2-c2ccc(C)cc2)cc1	none
COC(=O)c1ccc2c(c1O)C(=O)c1ccccc1C2=O	HSF-1 act 100
CCCN(Cc1cc2cc(OC)ccc2[nH]c1=O)C(=O)c1ccncc1	none
Cc1ccccc1Nc1nc(N)nc(COC(=O)c2ccc(O)cc2)n1	none
CCOC(=O)C(CC)Sc1ccc2nnc(-c3cccnc3)n2n1 (stereo unspecified)	HSF1 inh -72 (no result: DYRK1A inh)
O=C(NCc1ccccn1)c1cccc([N+](=O)[O-])c1	HSF-1 act 62
CCOc1ccccc1/C=C/c1onc(C)c1S(=O)(=O)N1CCC(C(=O)NC(C)(C)C)CC1	HSF1 inh -83 (no result: DYRK1A inh)
CCN(CC)c1ccc(C(=C2C=CC(=[N+](CC)CC)C=C2)c2ccc(N(CC)CC)cc2)cc1	none (no result: HSF-1 act, HSF1 inh)
O=C(NCc1cccc(F)c1)C1CCC(=O)N(C2CCCC2)C1 (stereo unspecified)	none
C=CCSC1=C(C#N)C(c2cccc(OC)c2)CC(=O)N1 (stereo unspecified)	HSF-1 act 51
Cc1cccc(OCCOCCSc2ncccn2)c1	none
COc1ccc(OCC(=O)N2CCN(C(=O)c3ccc([N+](=O)[O-])cc3)CC2)cc1	none
CC(C)C[C@H]1CN([C@@H](Cc2ccc(O)cc2)CN2CCC[C@@H]2CN2C(=O)C(=O)NC[C@@H]2Cc2ccccc2)C(=O)C(=O)N1CC1CCCCC1	none (no result: DYRK1A inh, HSF-1 act, HSF1 inh)
Cc1ccc(OCC(=O)NCCS(=O)(=O)N2CCN(c3ccccc3)CC2)cc1	none
OC1(c2cccc(C(F)(F)F)c2)CCN(c2ncnc3c2[nH]c2ccc(F)cc23)CC1	aDG glyco act 3.7 (no result: HSF-1 act, HSF1 inh)
COc1ccccc1NC(=O)COC(=O)c1ccccc1OCC(=O)Nc1ccc(SC(F)F)cc1	none
CC1(C)Cc2c(c(N3CCOCC3)nc3sc4c(NN)ncnc4c23)CS1	none
O=C(Nc1ccc2c(c1)OCCO2)c1cccc(Br)c1	HSF-1 act 57 (no result: DYRK1A inh)
CC(=O)Oc1cc2cccc(OC(C)=O)c(=O)c2c(OC(C)=O)c1OC(C)=O	DYRK1A inh 64 (no result: GC-A act, NPR2 activator)
COC(=O)C1=C(C)N(c2ccc(Cl)cc2)/C(=C/c2cccs2)C1=O	none
O=C(NCCN1CCOCC1)c1cc2ccccc2oc1=O	none
COc1cc(/C=N/NC(=O)c2cccc([N+](=O)[O-])c2)ccc1OCc1ccccc1	none
CNC(=O)c1c(NC(=O)c2nc3ccccc3s2)sc2c1CCC2	HSF-1 act 55 (no result: GC-A act, NPR2 activator)
COc1cc(NC(=O)CN(C)S(=O)(=O)c2ccc(-c3ccc(=O)[nH]n3)s2)cc(OC)c1	HSF1 inh -91
Cc1cccc(OCC(=O)Nc2cc(C)ccc2O)c1	HSF-1 act 181
Cc1cc(Cl)ccc1OCC(=O)Nc1nc(-c2cccnc2)cs1	HSF1 inh -60
CC(C)(C)C1CCc2sc(-c3nnc(CCl)o3)cc2C1 (stereo unspecified)	none (no result: DYRK1A inh)
NS(=O)(=O)c1ccc(CCNC/C=C/c2ccccc2)cc1	none
Cc1cc(C)cc(OCC(=O)Nc2nc(-c3cccnc3)cs2)c1	HSF1 inh -59
Cc1noc(/C=C/N(C)C)c1S(=O)(=O)N1CCN(c2ccc(F)cc2)CC1	HSF1 inh -62
O=C(Nc1ccc2c(c1)OCCO2)NC1(C(F)(F)F)Oc2ccccc2O1	HSF1 inh -67
CCN1C(=O)S/C(=C\c2ccc(N3CCOCC3)cc2C)C1=O	HSF-1 act 65
CCN(CC)c1ccc2cc(C=O)c(=O)oc2c1	none
CCCOC(=O)CSc1nc(N2CCOCC2)c2c(c1C#N)CC(C)(C)OC2	none
